Some test systems named below: HCT-15 colon; HT29 colon; SNB-19 CNS; U251 CNS; PC-3 prostate; SK-MEL-5 melanoma; UACC-62 melanoma; LOX IMVI melanoma; SK-MEL-28 melanoma.
Common to all, as to assay: NCI-60 one-dose screen, 48 h (100 = growth as untreated, 0 = no growth, -100 = all killed)
Common to all, as to details: 10 µM unless noted

Results on twelve compounds are retold here after PubChem BioAssay (NCI).

The panel holds about 83,000 compounds, 20% with a hit somewhere; the sample as a whole holds those more often.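 The endpoint reported here, percent growth, reads 100 for growth as untreated, 0 for no net growth and -100 for all cells dead.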 A number with no mark means an inactive call. The source made the active and inactive calls. How the source made its calls: active means growth percent below 10; inactive means the rest.

For the compound `Cc1ccc2nc3ccccc3c(NCc3ccccc3)c2c1`, the growth in the test with HCT-15 colon is 18%; with HT29 colon, 11.6%; in the test with SNB-19 CNS, 31.8%; with U251 CNS, 37%; with PC-3 prostate it was 29.7%; with SK-MEL-5 melanoma, 58.8%. Also, the figures for the growth in the test on UACC-62 melanoma, with LOX IMVI melanoma and in the test on SK-MEL-28 melanoma were 56.4%, 9.08% (active) and 78%, respectively.
In the case of `O=Cc1c[nH]c2ccc(-c3csc4ccccc34)cc12`, the growth with HCT-15 colon is 29%; in the test with HT29 colon, 16.5%; in the test with SNB-19 CNS, 34.3%; with U251 CNS, 25.2%; in the test on PC-3 prostate it was 61.9%; in the test on SK-MEL-5 melanoma, 61%. The growth in the test with UACC-62 melanoma is 34%; in the test on LOX IMVI melanoma, 39.5%; in the test with SK-MEL-28 melanoma, 69.8%.
On to `COc1cccc(-c2nn(-c3ccccc3)cc2-c2ccnc(NCCNC(=O)Nc3ccccc3)c2)c1`, for which the growth was 39.3% in the test on HCT-15 colon; 29.6% in the test on HT29 colon; 66.5% in the test with SNB-19 CNS; 36.8% in the test with U251 CNS; 30.8% in the test with PC-3 prostate; 46.1% with SK-MEL-5 melanoma. Further, the growth in the test with UACC-62 melanoma was 51.5%; in the test with LOX IMVI melanoma, 44.4%; in the test on SK-MEL-28 melanoma, 77.7%.
`Fc1c[c-]c(-c2ccccn2)c(F)c1.[CH3-].[Pt+2].c1ccc(P(C[PH+](c2ccccc2)c2ccccc2)c2ccccc2)cc1`: the growth in the test with HCT-15 colon is -51.4% (active); in the test with HT29 colon, 1.16% (active); in the test on SNB-19 CNS, -54.8% (active); in the test with U251 CNS, -71.7% (active); in the test with PC-3 prostate, -33.2% (active); with SK-MEL-5 melanoma it was -97.1% (active). Moreover, the values for the growth in the test with UACC-62 melanoma, in the test on LOX IMVI melanoma and in the test with SK-MEL-28 melanoma were -18.7% (active), -92.9% (active) and -51.2% (active), respectively.
On to `N#CC1=C(NC=O)Oc2c(ccc3ccccc23)C1c1ccccc1` (configuration not stated), for which the growth was 30.3% in the test on HCT-15 colon; 94% with HT29 colon; 30.8% in the test on SNB-19 CNS; 21.6% in the test on U251 CNS; 18.3% with PC-3 prostate; -33.1% (active) in the test on SK-MEL-5 melanoma. In addition, the growth in the test with LOX IMVI melanoma is 34.1%; in the test with SK-MEL-28 melanoma, 60.2%.
As to `COc1nc(N(C)O)nc(N(C)O)n1`, the growth in the test with HCT-15 colon was 23.9%; in the test on HT29 colon, 46.3%; with SNB-19 CNS, 31.8%; with U251 CNS, 27.2%; with PC-3 prostate it was 42.9%; in the test on SK-MEL-5 melanoma, 13.1%. The growth with UACC-62 melanoma was 11.5%; in the test with LOX IMVI melanoma, 14.8%; with SK-MEL-28 melanoma, 53.2%.
For `COc1ccc(N=C(c2ccccc2)C2C(=O)c3ccccc3C2=O)cc1`, the growth was 67% in the test with HCT-15 colon; 79.5% in the test on HT29 colon; 89.5% in the test on SNB-19 CNS; 81.8% with U251 CNS; 32.3% with PC-3 prostate; 71.4% in the test on SK-MEL-5 melanoma. The growth with UACC-62 melanoma is 63%; in the test on LOX IMVI melanoma, 75.4%; in the test with SK-MEL-28 melanoma, 74.1%.
In the case of `Cc1ccc(/C=C/c2c(C(=O)/C=C/c3ccc(C(F)(F)F)cc3)c(C)nc3ccccc23)cc1`, the growth in the test with HCT-15 colon was -29.6% (active); with HT29 colon it was 5.36% (active); with SNB-19 CNS, -62.9% (active); in the test on U251 CNS it was -70.7% (active); in the test with PC-3 prostate, -43.8% (active); in the test with SK-MEL-5 melanoma, -86.4% (active). In addition, the growth is -45.8% (active) in the test with UACC-62 melanoma, -87.3% (active) in the test with LOX IMVI melanoma and -63.2% (active) with SK-MEL-28 melanoma.
`CCOc1c(C#N)nnc2c(C#N)c(NC(=O)c3ccccc3)nn12`: the growth with HCT-15 colon was 106%; in the test with HT29 colon it was 106%; with SNB-19 CNS, 100%; in the test on U251 CNS it was 95.6%; with PC-3 prostate, 100%; in the test on SK-MEL-5 melanoma, 99.4%. The growth with UACC-62 melanoma was 101%; with LOX IMVI melanoma, 95.5%; in the test on SK-MEL-28 melanoma, 104%.
Consider `CCN(CC)c1nc(SCC(=O)Nc2nc3ccc(C)cc3s2)nc(-c2ccccc2)c1C#N`, for which the growth was 83.8% with HCT-15 colon; 79.6% in the test with HT29 colon; 89.5% in the test with SNB-19 CNS; 87.6% with U251 CNS; 67% with PC-3 prostate; 90.2% with SK-MEL-5 melanoma. In addition, the growth was 67.9% with UACC-62 melanoma, 98% with LOX IMVI melanoma and 103% in the test with SK-MEL-28 melanoma.
Consider `CCOc1ccccc1-n1c(CN2CCN(C(=O)COc3ccc(CNCCCCCCN4C5CCCC4CC(OC(=O)Nc4cc(C)ccc4OC)C5)cc3)CC2)nc2ccccc2c1=O` (configuration not stated), for which the growth was -84.4% (active) in the test on HCT-15 colon; -85.6% (active) with HT29 colon; -89.9% (active) with SNB-19 CNS; -99.2% (active) in the test with U251 CNS; -85.6% (active) with PC-3 prostate; -96.5% (active) in the test on SK-MEL-5 melanoma. Besides, the growth is -89.3% (active) in the test on UACC-62 melanoma, -92% (active) with LOX IMVI melanoma and -93% (active) in the test on SK-MEL-28 melanoma.
For `COc1cccc(/C=C/C(=O)c2c(C)nc3ccccc3c2/C=C/c2ccc(C)cc2)c1OC`, the growth was 19% in the test with HCT-15 colon; 29.7% with HT29 colon; 70.2% in the test with SNB-19 CNS; 55.3% with U251 CNS; 43.4% in the test on PC-3 prostate; 66% in the test on SK-MEL-5 melanoma. Also, the growth in the test on UACC-62 melanoma is 43.6%; in the test with LOX IMVI melanoma, 39%; in the test on SK-MEL-28 melanoma, 40.9%.
